# Results from PubChem BioAssay AID651930 (Southern Research Specialized Biocontainment Screening …, 2012).
# Unmarked numbers belong to inactive results. Calls of active or inactive are those of the source. No rule for the calls is given here.
# Test: Vero 76 cell cytotoxicity, dose response, cytotoxicity control for VEEV inhibitor project, set 9 (AID 651930)
# Conditions: Vero 76 cytotoxicity; series mostly up to 25 µM
SMILES,outcome,viability
O=c1nc(Nc2ccc(OCc3ccccc3)cc2)sc2ncc([N+](=O)[O-])cc12,inactive,–
O=c1nc(Nc2ccc(OCc3ccccc3)cc2)sc2ncccc12,inactive,–
O=c1nc(Nc2ccc(F)cc2)sc2ncccc12,inactive,–
COc1ccc(Nc2nc(=O)c3cccnc3s2)cc1,inactive,–
CNCCN(C)Cc1nc2ccc(C#N)cc2c(=O)n1-c1ccccc1F,inactive,–
COc1ccc(NC(=O)c2cc([N+](=O)[O-])ccc2N=C2CN(C)CCN2C)cc1,–,90.4% [at 5 µM]
O=c1c2cc([N+](=O)[O-])ccc2nc(CN2CCNCC2)n1-c1ccccc1,inactive,–
O=C1CN(Cc2nc3ccc([N+](=O)[O-])cc3c(=O)n2-c2ccccc2F)CCN1,inactive,–
CCN1CCN(Cc2nc3ccc(C(=O)O)cc3c(=O)n2-c2ccccc2)CC1,inactive,–
CN1CCN(C)C(=Nc2cc(Cl)c(C#N)cc2C(=O)Nc2ccccc2)C1,inactive,–
CNCCCN(C)Cc1nc2ccc([N+](=O)[O-])cc2c(=O)n1-c1ccccc1,inactive,–
CCN1CCN(C(c2nc3ncc([N+](=O)[O-])cc3c(=O)n2-c2ccccc2)C(c2nc3ncc([N+](=O)[O-])cc3c(=O)n2-c2ccccc2)N2CCN(CC)CC2)CC1 (stereo not given),inactive,–
CCN(CC)c1nc(=O)c2cccnc2s1,inactive,–
CCN1CCN(Cc2nc3c([N+](=O)[O-])cccc3c(=O)n2-c2ccccc2)CC1,inactive,–
CN(C)c1ccc(-n2c(CN3CCNCC3)nc3ccc([N+](=O)[O-])cc3c2=O)cc1,inactive,–
CCN1CCN(Cc2nc3ccc([N+](=O)[O-])cc3c(=O)n2C)CC1,inactive,–
O=c1nc(Nc2ccccc2OCc2ccccc2)sc2ncccc12,inactive,–
CCN1CCN(Cc2nc3ncccc3c(=O)n2-c2ccccc2)CC1,inactive,–
COc1ccc(-n2c(CN3CCNCC3)nc3ccc([N+](=O)[O-])cc3c2=O)cc1,inactive,–
COc1ccccc1-n1c(CN2CCNCC2)nc2ccc([N+](=O)[O-])cc2c1=O,inactive,–
